Compound activity as filed in PubChem BioAssay.
SARS PLP yeast = qHTS of Yeast-based Assay for SARS-CoV PLP | S. cerevisiae expressing SARS-CoV PLpro, growth rescue | Potency, µM (highest dose often 32.9 µM), inactives show top-dose activity, positive = growth rescue, most hits filed as activators | hit rate 0.19% among 330,000; calls by dose curve; also: 0% is about no effect; nearly all actives have a fitted effect of over 55% in size
Pf growth 48h = Primary qHTS for delayed death inhibitors of the malarial parasite plastid, 48 hour incubation; Potency, µM (titrated, usually from 28.7 µM), without a hit: top-dose activity change, negative = inhibition, actives largely listed as inhibitors; P. falciparum luciferase growth in erythrocytes, 48 h; hit rate 5.9% among 310,000; also: % is scaled to controls: 0 for no effect and ±100 for the full control effect
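Cell-based growth assay: transgenic P. falciparum expressing firefly luciferase, cultured in red cells within RPMI 1640 containing 0.5% w/v Albumax, 24 mM bicarbonate and gentamycin. A drop in luciferase activity indicates inhibition.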
NS1 inh = qHTS Assay for Inhibitors of Influenza NS1 Protein Function; Potency, µM (titrated, usually from 46.1 µM), for the others: top-dose activity, positive = more growth; hit rate 0.4% among 270,000; calls by dose curve; also: actives are rising curves; nearly all actives have a fitted effect of over 50% in size
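In this qHTS, NS1 from influenza A is expressed in budding yeast, where it slows growth. Cells are switched from glucose to 2% galactose medium (pH 6.0, -URA), treated with compound, and growth recovery is read at OD600.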
Pf growth 96h = Primary qHTS for delayed death inhibitors of the malarial parasite plastid, 96 hour incubation | hit rate 6.9% among 320,000 | P. falciparum luciferase reporter growth, 96 h | Potency, µM (titrated, usually from 28.7 µM), for inactives: top-dose activity change, negative = inhibition, actives largely listed as inhibitors; also: % is scaled to controls: 0 for no effect and ±100 for the full control effect
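Erythrocytes infected with luciferase-expressing P. falciparum were dispensed at 2% hematocrit and 0.05% parasitemia (final), then incubated with compounds 96 hours at 37 C in 5% CO2. Luminescence after detection reagent addition reported growth.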
* = called active by the depositor; ? = inconclusive; . = no result shown; [ ] = another dose, or the depositor's remark. Most compounds without a hit are left out; they make up all but 10% or so of the library. Unless noted, calls follow the shape of the dose curve; as a rule, active = well fitted inhibition curve with a large enough effect; inconclusive = small, poorly fitted or top-dose-only effect, or another doubt; inactive = no such curve, though single readings can be large or run the other way. Potency is read from the fitted curve at half-maximal effect.

SMILES | SARS PLP yeast | Pf growth 48h | NS1 inh | Pf growth 96h
Cc1ccc(-c2nc(N/N=C/c3ccncc3)c3ccccc3n2)cc1 | 12% | . | 3% | ?
Cc1oc2c(cc(NS(=O)(=O)c3ccc(F)cc3)c3ccccc32)c1C(=O)O | 0% | 3% | -1% | 7.4µM*
O=C(CSc1nncs1)Nc1ccc(Cl)cn1 | ? | 17% | 1% | ?
Oc1c(N=Nc2ccccn2)ccc2ccccc12 | -32% | ? | -177% | 8.3µM*
O=C1C2C(c3ccccc3)CC=CC2[C@H](c2cccc([N+](=O)[O-])c2)N1Cc1ccccc1 (stereo partly specified) | -8% | ? | -15% | ?
CN(C)CCCN(CCCN(C)C)C(=S)Nc1ccc(S(=O)(=O)N2CCOCC2)cc1 | 0% | 0% | 0% | -4%
COc1ccc(N2CC(O)=C(c3nc(-c4ccccc4)cs3)C2=N)cc1 | -2% | ? | -4% | 0.47µM*
CCOP(=O)(OCC)c1nc(-c2cccc3ccccc23)oc1NCc1ccc(OC)cc1 | 0% | ? | . | 13µM*
Cc1nnc2ccc(-c3cccc(NS(=O)(=O)c4ccccc4Cl)c3)nn12 | -2% | 12µM* | . | ?
COC(=O)C1=CN(Cc2ccc(OC)cc2)C=C(C(=O)OC)C1c1cc(OC)c(OC)c(OC)c1 | 0% | 1.3µM* | 4% | ?
O=C(c1cccc(Cl)c1)c1nn(-c2ccccc2)c(=O)cc1C(F)(F)F | -6% | ? | -66% | 13µM*
Cc1ccc(C)c(OCCn2cc(/C=C(/C#N)C(=O)NCC3CCCO3)c3ccccc32)c1 (stereo unspecified) | -1% | 2.1µM* | 10% | 45%
CCN1CCN(c2cc(C)c3cc(NC(=O)c4ccccc4F)ccc3n2)CC1 | -4% | . | -2% | 4.7µM*
O=[N+]([O-])c1ccc(/C=N/Nc2nc3ccccc3o2)cc1 | 1% | 129% | 1% | 9.3µM*
Cc1nc2c(C(=O)N3CCCC3)c[nH]n2c(=O)c1Cc1ccc(F)cc1Cl | . | . | -3% | .
CCCCCCCC[n+]1cccc2c3ccccc3ccc21 | -31% | 1.2µM* | . | 32%
COc1ccc(-c2cn(Cc3ccc4c(c3)C(=O)c3ccccc3C4=O)nn2)cc1 | -6% | ? | -3% | 9%
Cn1c(N)c(C(=O)CSc2n[nH]c(N)n2)c(=O)n(C)c1=O | -2% | 38% | . | 15%
CCc1cc2c(nc1CC)CCN(CC/C(C)=N/OC[C@H]1O[C@H](c3ccccc3)C=C[C@@H]1Oc1ccc(OC)cc1)C2 | -15% | ? | -82% | 4.7µM*
COc1ccccc1N1CCN(C2CCN(C(=O)c3cccs3)CC2)CC1 | 10% | -6% | -2% | -4%
Cc1ccc(Nc2c(-c3ccccn3)nc3ccc(C)cn23)cc1 | -9% | ? | . | 151%
COc1ccc(C(C)=O)cc1CC(C(=O)c1ccc(F)cc1)N(C)C (stereo unspecified) | -1% | ? | ? | 10µM*
CCCCN=C1NN=C(c2cc3ccccc3o2)CS1 | 9% | ? | -18% | 13µM*
COC(=O)c1ccc(Nc2cc(C)nc3ccccc23)cc1 | 0% | ? | -3% | -25%
O=C(CCc1nc2cccnc2n1Cc1ccccc1)NCCc1ccc(Cl)cc1 | 2% | ? | -9% | ?
SMILES | SARS PLP yeast | Pf growth 48h | NS1 inh | Pf growth 96h
COc1ccc2c(c1OC)C(=O)N1c3ccccc3N=C(c3ccc([N+](=O)[O-])cc3)CC21 (stereo unspecified) | 4% | 2.6µM* | ? | 0%
Cc1cc(C)cc(N(CCC#N)C(=O)COC(=O)c2ccc(OCc3c(C)noc3C)cc2)c1 | 0% | ? | . | 10µM*
CCOc1ccc(C(C)=O)cc1COc1cccnc1[N+](=O)[O-] | -4% | 22% | -70% | 1%
Sc1nnc(-c2ccc(Cl)cc2)n1Cc1ccccc1 | 7% | ? | . | ?
COc1cccc(C(=O)NCC2CCCN2S(=O)(=O)c2ccccc2)c1 (stereo unspecified) | 4% | ? | . | 12µM*
CCCCC(=O)O[C@]1(C(=O)CO)CCC2C3CCC4=CC(=O)CCC4(C)C3C(O)CC21C (stereo partly specified) | . | -8% | . | ?
COc1ccc(CN([C@H](CO)CC(C)C)S(=O)(=O)N(Cc2ccccc2)[C@H](CO)CC(C)C)cc1 | -2% | . | . | .
O=C(CCCN1C(=O)/C(=C/c2ccccc2Cl)SC1=S)NNC(=O)c1ccccc1 | 8% | ? | -6% | 1.9µM*
CCOc1ccc(/C=N/NC(=O)c2ccc(F)cc2)cc1CN1CC2CC(C1)c1cccc(=O)n1C2 (stereo unspecified) | 1% | 5.2µM* | . | 18%
O=C(CNCCO)Nc1ccc(F)c(Cl)c1 | 3% | 89% | . | 13%
C1CCN(CC[C@@H]2CCCCN2)CC1 | . | . | -3% | .
COc1cc2c(cc1OC)C1CC(=O)C(CC(C)C)CN1CC2 (stereo unspecified) | 13% | 0% | 8% | -10%
O=C(N/N=C/c1ccc([N+](=O)[O-])o1)c1sc2ccccc2c1Cl | -21% | ? | -42% | 1.7µM*
O/N=C/c1ccn(-c2ccc(Br)cc2)c1 | -3% | 68% | . | 176%
Cc1cccc(N2C(=O)N3[C@H](c4ccc(Cl)cc4)[C@@H]4C(=O)N(C5CCCCC5)C(=O)[C@@H]4[C@]3(Cc3ccc(Cl)cc3)C2=O)c1 | -4% | ? | 3% | ?
Cc1ccc(C2=C(O)c3ccccc3C(=O)C2=O)cc1 | -10% | ? | -91% | 10%
CCN(CC)CCOCCOC(=O)C(CC)(CC)c1ccccc1 | 0% | -7% | 3% | 0%
CCOC(=O)c1c(CSC(=N)N)n(-c2ccccc2)c2cc(Br)c(OC(C)=O)cc12 | 0% | 2.9µM* | ? | 2.1µM*
CCCCc1nc(N2CCN(C(=O)c3ccco3)CC2)c(C#N)c2c1CCCC2 | -8% | 9.3µM* | -33% | ?
CN(C)S(=O)(=O)c1ccc(N2CCCC2)c(C(=O)Nc2nc(-c3ccc(F)c(F)c3)cs2)c1 | -23% | ? | 18% | 10µM*
O=C(CN(Cc1cccs1)C(=O)CSc1nnc(COc2ccccc2)o1)NC1CCCCC1 | -3% | 13µM* | 6% | 8%
COc1ccc(S(=O)(=O)Cc2ccc(C(=O)N3CCN(c4ccc(Cl)cc4)CC3)o2)cc1 | -12% | . | -46% | 204%
COC1C=CO[C@@]2(C)Oc3c(C)c(O)c4c(O)c(c5c(nc6cc(C)ccn65)c4c3C2=O)NC(=O)/C(C)=C\C=CC(C)C(O)[C@@H](C)C(O)C(C)[C@@H](OC(C)=O)C1C (stereo partly specified) | . | 6.7µM* | . | 4.8µM*
Cc1cccc(C(=O)O/N=C(\N)CS(=O)(=O)c2ccccc2)c1 | 5% | 0% | 1% | 10%
Cc1cccc(C)c1NC(=S)N(Cc1ccccc1)Cc1cccnc1 | 7% | ? | . | -19%
